What was measured:
[1] = molecular target: 5'-AMP-activated protein kinase catalytic subunit alpha-2 (Homo sapiens) (UniProt P54646); details: at 1 µM
[2] = molecular target: T1, NUAK family SNF1-like kinase 1 (Homo sapiens) (UniProt O60285); details: at 0.1 µM
T1 sequence (whole entry): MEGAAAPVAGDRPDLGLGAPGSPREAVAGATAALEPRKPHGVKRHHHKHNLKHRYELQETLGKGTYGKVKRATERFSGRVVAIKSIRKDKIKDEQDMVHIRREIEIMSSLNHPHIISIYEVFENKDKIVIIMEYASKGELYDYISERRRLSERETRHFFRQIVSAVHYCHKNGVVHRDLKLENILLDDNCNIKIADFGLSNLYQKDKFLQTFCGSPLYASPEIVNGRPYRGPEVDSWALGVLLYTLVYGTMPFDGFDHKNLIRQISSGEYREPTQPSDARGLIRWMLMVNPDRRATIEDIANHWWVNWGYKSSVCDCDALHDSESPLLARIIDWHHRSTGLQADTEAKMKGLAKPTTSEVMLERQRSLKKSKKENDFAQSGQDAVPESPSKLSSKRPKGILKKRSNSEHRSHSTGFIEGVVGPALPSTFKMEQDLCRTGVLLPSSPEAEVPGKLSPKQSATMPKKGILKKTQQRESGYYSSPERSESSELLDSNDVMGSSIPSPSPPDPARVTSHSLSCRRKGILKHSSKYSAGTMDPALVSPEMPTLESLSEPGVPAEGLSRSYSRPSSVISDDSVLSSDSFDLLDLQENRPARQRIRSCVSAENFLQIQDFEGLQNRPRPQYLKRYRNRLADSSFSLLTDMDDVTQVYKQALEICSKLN

[3] = molecular target: T1, NUAK family SNF1-like kinase 1 (Homo sapiens); details: at 1 µM
[4] = molecular target: T2, Serine/threonine-protein kinase BRSK1 (Homo sapiens) (UniProt Q8TDC3); details: at 0.1 µM
T2 sequence (whole entry): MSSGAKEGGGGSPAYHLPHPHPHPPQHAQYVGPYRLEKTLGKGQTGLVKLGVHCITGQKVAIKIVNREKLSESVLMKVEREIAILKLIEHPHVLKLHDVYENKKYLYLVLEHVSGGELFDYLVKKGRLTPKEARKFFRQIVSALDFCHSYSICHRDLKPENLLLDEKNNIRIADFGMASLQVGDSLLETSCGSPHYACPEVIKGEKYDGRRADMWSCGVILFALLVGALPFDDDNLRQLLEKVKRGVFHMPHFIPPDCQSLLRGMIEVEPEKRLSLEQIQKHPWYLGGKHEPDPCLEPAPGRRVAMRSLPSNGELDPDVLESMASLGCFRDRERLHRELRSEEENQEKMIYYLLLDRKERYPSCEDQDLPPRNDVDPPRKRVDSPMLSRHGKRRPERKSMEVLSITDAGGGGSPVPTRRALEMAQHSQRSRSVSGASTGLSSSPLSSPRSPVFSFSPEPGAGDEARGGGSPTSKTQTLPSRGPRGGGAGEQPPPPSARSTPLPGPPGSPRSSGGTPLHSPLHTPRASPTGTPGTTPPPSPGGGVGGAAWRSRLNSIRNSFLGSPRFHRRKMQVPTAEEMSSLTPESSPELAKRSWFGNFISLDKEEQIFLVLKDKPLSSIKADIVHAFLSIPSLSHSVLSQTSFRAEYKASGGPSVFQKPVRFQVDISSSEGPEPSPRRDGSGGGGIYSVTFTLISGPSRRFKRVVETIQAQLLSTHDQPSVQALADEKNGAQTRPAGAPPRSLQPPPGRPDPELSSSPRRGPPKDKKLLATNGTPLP

[5] = molecular target: T2, Serine/threonine-protein kinase BRSK1 (Homo sapiens); details: at 1 µM
[6] = molecular target: T3, Serine/threonine-protein kinase BRSK2 (Homo sapiens) (UniProt Q8IWQ3); details: at 0.1 µM
T3 sequence (whole entry): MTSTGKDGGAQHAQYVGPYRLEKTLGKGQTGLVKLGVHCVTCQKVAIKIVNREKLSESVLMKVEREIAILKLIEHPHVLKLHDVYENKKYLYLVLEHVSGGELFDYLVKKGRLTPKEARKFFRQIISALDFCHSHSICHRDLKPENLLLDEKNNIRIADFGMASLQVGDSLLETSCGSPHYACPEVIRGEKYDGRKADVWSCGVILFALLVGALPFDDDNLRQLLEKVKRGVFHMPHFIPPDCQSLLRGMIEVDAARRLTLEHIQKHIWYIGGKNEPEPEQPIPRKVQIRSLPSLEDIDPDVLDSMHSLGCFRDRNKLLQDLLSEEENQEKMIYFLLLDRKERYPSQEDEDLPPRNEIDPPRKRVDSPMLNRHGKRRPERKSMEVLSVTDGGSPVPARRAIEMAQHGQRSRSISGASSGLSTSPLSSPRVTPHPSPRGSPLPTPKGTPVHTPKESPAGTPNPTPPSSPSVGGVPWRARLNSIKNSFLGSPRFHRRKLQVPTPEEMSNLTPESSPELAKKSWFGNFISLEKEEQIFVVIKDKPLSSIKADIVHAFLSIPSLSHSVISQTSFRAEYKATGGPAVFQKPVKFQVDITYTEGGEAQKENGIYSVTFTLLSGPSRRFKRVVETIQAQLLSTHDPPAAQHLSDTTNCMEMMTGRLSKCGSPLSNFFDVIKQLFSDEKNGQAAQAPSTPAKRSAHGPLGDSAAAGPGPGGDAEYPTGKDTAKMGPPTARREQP

[7] = molecular target: T3, Serine/threonine-protein kinase BRSK2 (Homo sapiens); details: at 1 µM
[8] = molecular target: Calcium/calmodulin-dependent protein kinase type 1D (Homo sapiens) (UniProt Q8IU85); details: at 0.1 µM
[9] = molecular target: Calcium/calmodulin-dependent protein kinase type 1D (Homo sapiens) (UniProt Q8IU85); details: at 1 µM
[10] = molecular target: Calcium/calmodulin-dependent protein kinase type II subunit alpha (Homo sapiens) (UniProt Q9UQM7); details: at 0.1 µM
[11] = molecular target: Calcium/calmodulin-dependent protein kinase type II subunit alpha (Homo sapiens) (UniProt Q9UQM7); details: at 1 µM
[12] = molecular target: Calcium/calmodulin-dependent protein kinase type II subunit delta (Homo sapiens) (UniProt Q13557); details: at 0.1 µM
[13] = molecular target: Calcium/calmodulin-dependent protein kinase type II subunit delta (Homo sapiens) (UniProt Q13557); details: at 1 µM
[14] = molecular target: T4, Calcium/calmodulin-dependent protein kinase type IV (Homo sapiens) (UniProt Q16566); details: at 0.1 µM
T4 sequence (whole entry): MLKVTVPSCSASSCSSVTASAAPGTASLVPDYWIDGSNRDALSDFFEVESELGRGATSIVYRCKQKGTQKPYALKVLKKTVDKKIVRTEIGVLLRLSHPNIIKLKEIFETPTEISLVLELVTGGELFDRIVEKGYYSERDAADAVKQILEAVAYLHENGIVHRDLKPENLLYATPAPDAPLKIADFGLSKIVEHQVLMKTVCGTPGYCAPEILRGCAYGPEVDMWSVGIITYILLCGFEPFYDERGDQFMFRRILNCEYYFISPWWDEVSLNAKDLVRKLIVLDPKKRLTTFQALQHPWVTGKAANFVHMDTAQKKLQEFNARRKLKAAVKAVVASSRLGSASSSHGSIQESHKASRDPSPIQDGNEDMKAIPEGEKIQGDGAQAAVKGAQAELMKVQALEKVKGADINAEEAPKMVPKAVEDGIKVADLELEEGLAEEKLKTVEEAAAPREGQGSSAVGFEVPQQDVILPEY

[15] = molecular target: T4, Calcium/calmodulin-dependent protein kinase type IV (Homo sapiens); details: at 1 µM
[16] = molecular target: T5, Serine/threonine-protein kinase Chk1 (Homo sapiens) (UniProt O14757); details: at 0.1 µM
T5 sequence (whole entry): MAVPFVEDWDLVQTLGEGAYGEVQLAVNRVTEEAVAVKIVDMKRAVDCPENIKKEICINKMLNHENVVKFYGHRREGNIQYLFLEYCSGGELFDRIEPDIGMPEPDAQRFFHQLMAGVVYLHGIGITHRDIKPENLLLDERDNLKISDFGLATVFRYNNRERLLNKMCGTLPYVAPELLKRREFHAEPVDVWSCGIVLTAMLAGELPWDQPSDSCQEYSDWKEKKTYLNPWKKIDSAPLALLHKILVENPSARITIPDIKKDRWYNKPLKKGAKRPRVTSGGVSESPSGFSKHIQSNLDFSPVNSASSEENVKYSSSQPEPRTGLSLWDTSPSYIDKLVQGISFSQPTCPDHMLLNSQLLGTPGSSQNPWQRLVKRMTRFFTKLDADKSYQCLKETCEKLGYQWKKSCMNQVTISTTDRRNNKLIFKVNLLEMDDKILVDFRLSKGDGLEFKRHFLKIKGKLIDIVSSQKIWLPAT

[17] = molecular target: T5, Serine/threonine-protein kinase Chk1 (Homo sapiens); details: at 1 µM
[18] = molecular target: Serine/threonine-protein kinase Chk2 (Homo sapiens) (UniProt O96017); details: at 0.1 µM
[19] = molecular target: Serine/threonine-protein kinase Chk2 (Homo sapiens) (UniProt O96017); details: at 1 µM
[20] = molecular target: Death-associated protein kinase 1 (Homo sapiens) (UniProt P53355); details: at 0.1 µM;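 note: reported figure is the mean inhibition of DAPK1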
Death-associated protein kinase 1 (Homo sapiens), sequence (P53355 whole entry, looked up): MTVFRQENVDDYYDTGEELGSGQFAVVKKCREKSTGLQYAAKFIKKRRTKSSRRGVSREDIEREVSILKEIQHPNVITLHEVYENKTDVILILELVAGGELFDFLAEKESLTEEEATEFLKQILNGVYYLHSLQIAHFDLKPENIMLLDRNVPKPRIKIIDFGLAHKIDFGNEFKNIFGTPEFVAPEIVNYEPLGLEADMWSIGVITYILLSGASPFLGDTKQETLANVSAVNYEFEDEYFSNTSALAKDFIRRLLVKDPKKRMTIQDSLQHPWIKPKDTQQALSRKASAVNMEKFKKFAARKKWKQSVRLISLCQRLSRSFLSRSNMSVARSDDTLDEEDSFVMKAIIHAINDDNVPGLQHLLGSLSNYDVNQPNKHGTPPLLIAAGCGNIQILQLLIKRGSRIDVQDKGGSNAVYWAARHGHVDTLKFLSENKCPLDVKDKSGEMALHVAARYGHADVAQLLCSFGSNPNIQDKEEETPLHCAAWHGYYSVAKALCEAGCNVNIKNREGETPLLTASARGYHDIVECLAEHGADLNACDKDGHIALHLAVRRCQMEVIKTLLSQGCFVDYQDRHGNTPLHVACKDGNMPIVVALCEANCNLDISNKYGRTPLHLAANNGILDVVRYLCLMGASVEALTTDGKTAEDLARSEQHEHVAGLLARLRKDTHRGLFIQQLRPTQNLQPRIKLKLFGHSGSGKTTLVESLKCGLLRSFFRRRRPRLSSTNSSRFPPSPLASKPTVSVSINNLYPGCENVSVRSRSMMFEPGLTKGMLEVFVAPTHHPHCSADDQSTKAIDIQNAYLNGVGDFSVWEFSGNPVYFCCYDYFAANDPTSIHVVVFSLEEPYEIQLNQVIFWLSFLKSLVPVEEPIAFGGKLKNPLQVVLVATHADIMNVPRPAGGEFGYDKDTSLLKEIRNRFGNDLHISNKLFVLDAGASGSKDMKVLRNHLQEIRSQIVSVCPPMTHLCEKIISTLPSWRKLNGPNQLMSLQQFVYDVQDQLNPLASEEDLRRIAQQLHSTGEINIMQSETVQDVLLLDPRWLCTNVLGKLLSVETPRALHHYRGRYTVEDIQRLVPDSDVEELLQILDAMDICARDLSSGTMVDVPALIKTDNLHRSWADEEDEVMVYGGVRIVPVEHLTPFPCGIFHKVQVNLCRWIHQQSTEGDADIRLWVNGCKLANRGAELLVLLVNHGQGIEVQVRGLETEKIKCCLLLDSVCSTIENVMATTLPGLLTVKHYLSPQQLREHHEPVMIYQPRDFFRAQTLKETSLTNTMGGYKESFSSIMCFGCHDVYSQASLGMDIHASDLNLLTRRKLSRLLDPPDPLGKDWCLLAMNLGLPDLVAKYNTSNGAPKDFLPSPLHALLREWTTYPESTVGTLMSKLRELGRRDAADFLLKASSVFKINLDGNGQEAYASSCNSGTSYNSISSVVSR

5'-AMP-activated protein kinase catalytic subunit alpha-2 (Homo sapiens), sequence (P54646 whole entry, looked up): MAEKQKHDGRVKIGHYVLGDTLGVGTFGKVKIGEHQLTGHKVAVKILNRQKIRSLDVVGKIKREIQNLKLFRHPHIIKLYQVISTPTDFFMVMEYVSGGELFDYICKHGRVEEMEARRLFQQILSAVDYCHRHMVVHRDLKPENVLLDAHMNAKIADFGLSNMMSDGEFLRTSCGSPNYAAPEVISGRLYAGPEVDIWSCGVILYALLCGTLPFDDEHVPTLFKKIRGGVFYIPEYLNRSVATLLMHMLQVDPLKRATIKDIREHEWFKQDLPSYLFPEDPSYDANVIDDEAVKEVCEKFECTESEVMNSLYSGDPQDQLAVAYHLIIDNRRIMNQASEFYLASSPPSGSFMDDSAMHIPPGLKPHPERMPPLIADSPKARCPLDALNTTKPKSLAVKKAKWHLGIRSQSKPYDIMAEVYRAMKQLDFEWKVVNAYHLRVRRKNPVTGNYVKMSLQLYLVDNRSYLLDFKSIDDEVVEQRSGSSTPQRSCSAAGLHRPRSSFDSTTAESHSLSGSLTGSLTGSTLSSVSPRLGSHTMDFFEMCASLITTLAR
Calcium/calmodulin-dependent protein kinase type II subunit alpha (Homo sapiens), sequence (Q9UQM7 whole entry): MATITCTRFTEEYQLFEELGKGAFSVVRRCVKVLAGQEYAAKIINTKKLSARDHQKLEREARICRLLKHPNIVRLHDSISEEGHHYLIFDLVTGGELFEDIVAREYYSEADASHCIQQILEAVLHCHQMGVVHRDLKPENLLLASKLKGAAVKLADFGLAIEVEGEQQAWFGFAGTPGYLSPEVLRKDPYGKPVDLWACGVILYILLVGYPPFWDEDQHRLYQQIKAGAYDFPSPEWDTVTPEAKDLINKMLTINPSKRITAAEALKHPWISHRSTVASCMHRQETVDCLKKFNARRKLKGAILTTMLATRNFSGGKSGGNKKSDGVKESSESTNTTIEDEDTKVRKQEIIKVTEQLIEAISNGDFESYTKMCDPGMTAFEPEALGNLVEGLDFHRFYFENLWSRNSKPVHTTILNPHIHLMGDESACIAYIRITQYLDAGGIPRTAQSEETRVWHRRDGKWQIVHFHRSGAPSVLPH
Serine/threonine-protein kinase Chk2 (Homo sapiens), sequence (O96017 whole entry): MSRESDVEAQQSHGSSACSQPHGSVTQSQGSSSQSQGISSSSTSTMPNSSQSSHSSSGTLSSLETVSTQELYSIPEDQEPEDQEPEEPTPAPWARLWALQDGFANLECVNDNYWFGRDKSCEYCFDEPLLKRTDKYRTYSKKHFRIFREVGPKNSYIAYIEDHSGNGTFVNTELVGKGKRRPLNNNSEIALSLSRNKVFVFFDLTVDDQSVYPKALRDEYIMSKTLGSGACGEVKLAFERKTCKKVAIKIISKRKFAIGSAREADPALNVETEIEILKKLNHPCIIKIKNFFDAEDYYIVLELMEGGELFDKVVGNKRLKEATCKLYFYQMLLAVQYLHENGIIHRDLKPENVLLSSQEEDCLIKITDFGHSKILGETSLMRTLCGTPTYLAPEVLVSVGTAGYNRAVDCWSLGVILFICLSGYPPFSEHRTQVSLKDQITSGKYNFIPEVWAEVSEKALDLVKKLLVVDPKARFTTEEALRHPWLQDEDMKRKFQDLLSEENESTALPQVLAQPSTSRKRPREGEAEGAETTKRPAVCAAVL
Calcium/calmodulin-dependent protein kinase type II subunit delta (Homo sapiens), sequence (Q13557 whole entry): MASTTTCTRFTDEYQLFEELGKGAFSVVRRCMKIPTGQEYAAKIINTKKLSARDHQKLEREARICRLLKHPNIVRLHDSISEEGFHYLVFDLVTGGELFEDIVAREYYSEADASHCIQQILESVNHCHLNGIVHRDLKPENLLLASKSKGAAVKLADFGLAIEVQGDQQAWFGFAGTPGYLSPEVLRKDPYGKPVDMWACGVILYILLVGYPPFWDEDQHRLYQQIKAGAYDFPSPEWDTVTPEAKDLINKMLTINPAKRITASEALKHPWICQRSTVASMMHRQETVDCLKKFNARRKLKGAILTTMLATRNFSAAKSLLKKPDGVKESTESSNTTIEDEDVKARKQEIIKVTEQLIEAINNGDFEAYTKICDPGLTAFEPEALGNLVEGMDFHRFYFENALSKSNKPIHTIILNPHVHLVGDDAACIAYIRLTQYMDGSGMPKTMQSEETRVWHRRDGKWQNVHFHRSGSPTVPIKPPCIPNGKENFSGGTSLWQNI
Calcium/calmodulin-dependent protein kinase type 1D (Homo sapiens), sequence (Q8IU85 whole entry, looked up): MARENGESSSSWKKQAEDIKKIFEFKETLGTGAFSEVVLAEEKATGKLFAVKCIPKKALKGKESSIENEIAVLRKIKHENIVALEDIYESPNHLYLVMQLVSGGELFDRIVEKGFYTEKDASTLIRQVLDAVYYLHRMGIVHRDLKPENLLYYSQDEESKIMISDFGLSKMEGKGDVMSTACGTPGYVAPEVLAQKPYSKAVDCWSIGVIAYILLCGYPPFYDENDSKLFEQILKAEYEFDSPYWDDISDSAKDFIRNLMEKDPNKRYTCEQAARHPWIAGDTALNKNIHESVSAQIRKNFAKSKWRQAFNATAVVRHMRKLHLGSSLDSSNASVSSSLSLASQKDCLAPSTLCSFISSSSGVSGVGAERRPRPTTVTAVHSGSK

COc1cc2ncn(-c3cc(O[C@H](C)c4ccccc4Cl)c(C(N)=O)s3)c2cc1OC
inhibition [1]: 8.68%
inhibition [2]: 24%
inhibition [3]: 71.8%
inhibition [4]: 30.1%
inhibition [5]: 64.9%
inhibition [6]: 42%
inhibition [7]: 69.2%
inhibition [8]: 1.01%
inhibition [9]: 2.31%
inhibition [10]: 3.24%
inhibition [11]: 7.42%
inhibition [12]: 5.14%
inhibition [13]: 19.1%
inhibition [14]: -2.07%
inhibition [15]: -0.73%
inhibition [16]: 3.51%
inhibition [17]: -0.5%
inhibition [18]: -2.58%
inhibition [19]: -0.51%
inhibition [20]: -5.15%

COc1cc(C=NNc2ncnc3c2cnn3-c2ccccc2)ccc1O
inhibition [1]: 6.79%
inhibition [2]: 16.1%
inhibition [3]: 57.3%
inhibition [4]: 8.76%
inhibition [5]: 40.1%
inhibition [6]: 10.3%
inhibition [7]: 43.5%
inhibition [8]: 0.83%
inhibition [9]: 2.96%
inhibition [10]: 3.14%
inhibition [11]: 5.31%
inhibition [12]: 3.65%
inhibition [13]: 12.4%
inhibition [14]: -0.28%
inhibition [15]: -1.35%
inhibition [16]: -2.23%
inhibition [17]: -2.87%
inhibition [18]: -3.59%
inhibition [19]: -0.98%
inhibition [20]: -5.64%

Cn1cc(C=C2C(=O)Nc3cccnc32)c2ccccc21
inhibition [1]: 8.64%
inhibition [2]: 8.91%
inhibition [3]: 44.5%
inhibition [4]: 4.71%
inhibition [5]: 12.3%
inhibition [6]: 6.03%
inhibition [7]: 12.3%
inhibition [8]: 0.99%
inhibition [9]: 2.41%
inhibition [10]: 1.58%
inhibition [11]: 3.18%
inhibition [12]: 2.44%
inhibition [13]: 6.23%
inhibition [14]: 0.47%
inhibition [15]: -0.07%
inhibition [16]: 0.66%
inhibition [17]: 7.2%
inhibition [18]: 2.65%
inhibition [19]: 15.6%
inhibition [20]: 2.44%

NS(=O)(=O)c1ccc(N/N=C2\C(=O)Nc3ccc(C(=O)NCCc4c[nH]cn4)cc32)cc1
inhibition [1]: 63.6%
inhibition [2]: 54.2%
inhibition [3]: 83.5%
inhibition [4]: 21.6%
inhibition [5]: 63.5%
inhibition [6]: 34.6%
inhibition [7]: 74.9%
inhibition [8]: 1.24%
inhibition [9]: 3.93%
inhibition [10]: 5.62%
inhibition [11]: 10.6%
inhibition [12]: 8.76%
inhibition [13]: 32.5%
inhibition [14]: 0.01%
inhibition [15]: 0.46%
inhibition [16]: 4.59%
inhibition [17]: 17.2%
inhibition [18]: 4.59%
inhibition [19]: 18.3%
inhibition [20]: 4.26%

COC(=O)Nc1nc2cc(Oc3ccc(NC(=O)Nc4cccc(C(=O)O)c4)cc3)ccc2[nH]1
inhibition [1]: 2.8%
inhibition [2]: 6.73%
inhibition [3]: 8%
inhibition [4]: -1.07%
inhibition [5]: 2.91%
inhibition [6]: 2.19%
inhibition [7]: 9.32%
inhibition [8]: 0.59%
inhibition [9]: -1.87%
inhibition [10]: 1.77%
inhibition [11]: 3.09%
inhibition [12]: 1.92%
inhibition [13]: 1.91%
inhibition [14]: -1.16%
inhibition [15]: -2.08%
inhibition [16]: -3.62%
inhibition [17]: -0.43%
inhibition [18]: 0.25%
inhibition [19]: 6.26%
inhibition [20]: 1.22%

O=C1NC(=O)C(N2CCc3ccccc32)=C1c1ccc(Cl)cc1
inhibition [1]: 5.78%
inhibition [2]: 4.44%
inhibition [3]: 7.39%
inhibition [4]: 3.67%
inhibition [5]: 5.07%
inhibition [6]: 2.92%
inhibition [7]: 3.2%
inhibition [8]: 0.76%
inhibition [9]: 1.55%
inhibition [10]: 4.4%
inhibition [11]: 2.12%
inhibition [12]: 4.21%
inhibition [13]: 5.17%
inhibition [14]: 0.68%
inhibition [15]: 0.58%
inhibition [16]: 9.38%
inhibition [17]: 12.7%
inhibition [18]: 8.35%
inhibition [19]: 8.52%
inhibition [20]: 11.1%

CC(=O)Nc1cccc(C#Cc2cncnc2Nc2ccc(OCc3cccc(F)c3)c(Cl)c2)n1
inhibition [1]: -0.66%
inhibition [2]: 2.57%
inhibition [3]: 1.97%
inhibition [4]: -1.43%
inhibition [5]: 5.34%
inhibition [6]: 1.19%
inhibition [7]: 5.79%
inhibition [8]: 0.41%
inhibition [9]: 0.25%
inhibition [10]: 0.69%
inhibition [11]: 1.27%
inhibition [12]: -0.74%
inhibition [13]: -2.74%
inhibition [14]: -4.11%
inhibition [15]: -7.03%
inhibition [16]: 7.14%
inhibition [17]: 5.32%
inhibition [18]: 3.3%
inhibition [19]: 4.37%
inhibition [20]: 7.49%

Reference: ChEMBL document CHEMBL1961873, “Compounds: GSK PKIS; Assays: Nanosyn kinase panel” (2012)
